Many of the other results were omitted from the sample, so hits are more common in it than they were.
KDM5B inhibitor: KDM5B demethylase inhibition. KDM5B demethylase, FDH-coupled NADH fluorescence (FDH is formaldehyde dehydrogenase). Potency, µM (doses to about 57.7 µM), actives largely listed as inhibitors. actives 2.6% (n = 220,000). AID 1347165; active = well fitted inhibition curve with a large enough effect; also: nearly all actives have a fitted effect of over 70% in size
Target sequence (Q9UGL1 whole entry, looked up): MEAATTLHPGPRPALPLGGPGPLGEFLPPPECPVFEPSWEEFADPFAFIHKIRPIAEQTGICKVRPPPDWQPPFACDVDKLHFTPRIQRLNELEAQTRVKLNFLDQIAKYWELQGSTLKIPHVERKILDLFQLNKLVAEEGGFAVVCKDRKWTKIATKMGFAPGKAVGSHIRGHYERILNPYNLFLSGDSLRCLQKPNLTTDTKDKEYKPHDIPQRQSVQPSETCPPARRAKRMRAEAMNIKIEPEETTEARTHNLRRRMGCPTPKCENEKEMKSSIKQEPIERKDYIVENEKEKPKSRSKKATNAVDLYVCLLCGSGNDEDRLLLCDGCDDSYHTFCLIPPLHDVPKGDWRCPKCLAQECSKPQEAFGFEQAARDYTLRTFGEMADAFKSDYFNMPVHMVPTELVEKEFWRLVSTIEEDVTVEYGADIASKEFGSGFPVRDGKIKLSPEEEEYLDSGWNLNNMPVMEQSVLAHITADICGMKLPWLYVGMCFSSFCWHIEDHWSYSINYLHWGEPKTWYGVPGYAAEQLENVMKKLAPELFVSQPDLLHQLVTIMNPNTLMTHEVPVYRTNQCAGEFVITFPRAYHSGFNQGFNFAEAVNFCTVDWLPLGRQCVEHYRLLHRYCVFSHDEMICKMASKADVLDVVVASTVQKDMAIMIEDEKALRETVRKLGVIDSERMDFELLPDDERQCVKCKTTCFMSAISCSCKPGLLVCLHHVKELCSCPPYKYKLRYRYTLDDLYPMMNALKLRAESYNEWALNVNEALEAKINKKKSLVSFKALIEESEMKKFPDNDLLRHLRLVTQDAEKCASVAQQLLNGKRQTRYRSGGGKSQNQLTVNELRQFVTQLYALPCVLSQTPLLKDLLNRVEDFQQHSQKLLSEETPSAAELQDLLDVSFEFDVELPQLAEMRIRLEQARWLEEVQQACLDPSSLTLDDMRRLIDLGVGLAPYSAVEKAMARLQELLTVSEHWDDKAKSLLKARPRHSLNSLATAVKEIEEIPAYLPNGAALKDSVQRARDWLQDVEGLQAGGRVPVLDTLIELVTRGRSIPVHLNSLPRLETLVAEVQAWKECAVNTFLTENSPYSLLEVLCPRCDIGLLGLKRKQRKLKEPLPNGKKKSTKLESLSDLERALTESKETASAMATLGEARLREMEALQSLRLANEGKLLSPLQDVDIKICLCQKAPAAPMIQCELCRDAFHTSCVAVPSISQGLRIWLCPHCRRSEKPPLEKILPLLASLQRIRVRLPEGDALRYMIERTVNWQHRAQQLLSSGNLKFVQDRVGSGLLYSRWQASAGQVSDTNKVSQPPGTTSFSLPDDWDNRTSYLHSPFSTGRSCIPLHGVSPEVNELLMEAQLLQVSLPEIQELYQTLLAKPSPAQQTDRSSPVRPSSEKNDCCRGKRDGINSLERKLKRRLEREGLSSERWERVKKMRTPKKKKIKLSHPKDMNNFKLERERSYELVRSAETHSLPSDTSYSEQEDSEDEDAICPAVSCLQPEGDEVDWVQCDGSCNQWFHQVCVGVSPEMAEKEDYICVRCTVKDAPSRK
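Here, H3K4me3 peptide (12.5 µM in substrate mix) is demethylated by KDM5BΔAP, 200 nM final, after 10 min compound exposure. Formaldehyde product is coupled through FDH (0.25 U/mL in mix) to NADH fluorescence; 30-min ΔRFU feeds dose-response curves.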
Large screens that a line does not name were inactive.

Cc1ccc(C)c(N2CCN(C(=O)Cn3nc(Cc4cccnc4)c4ccccc4c3=O)CC2)c1	none
COc1ccc(OC)c(NC(=O)Cn2cnc3c(oc4ccccc43)c2=O)c1	none
CCn1nccc1C(=O)NCCn1ccn2nc(-c3ccc(C)c(C)c3)cc2c1=O	KDM5B inhibitor 35.5µM
CCC(C)NC(=O)N1CCC2(CC1)Nc1cc(F)ccc1-n1cccc12 (stereo not given)	none
CC1CCCN(CCCNC(=O)c2cn(C)c3ccc(S(=O)(=O)N(C)C4CCCCC4)cc3c2=O)C1 (stereo not given)	none
Cc1cccc(-c2noc([C@@H]3Cc4nc[nH]c4CN3C(=O)c3ccc(-c4ccccc4)cc3)n2)c1	none
CCc1noc(C)c1C(=O)NC1CCCc2c1cnn2-c1ccc(C(C)(C)C)cc1 (stereo not given)	none
COc1ccccc1CC(=O)NC1CCN(c2cc(C(F)(F)F)ncn2)CC1	none
Clc1ccccc1/C=N/C(/N=C/c1ccccc1Cl)c1ccccc1Cl	none
COc1ccc2c(c1)C(C[C@H]1CN(C(=O)C3CCC3)CC[C@H]1CC(=O)O)=NCC2	KDM5B inhibitor 35µM
Cc1nc2ccc(Cl)cc2cc1C(=O)NC(C)C	none
CC1CCN(c2ccc(NC(=O)c3ccccc3SC3CCS(=O)(=O)C3)cc2)CC1 (stereo not given)	none
CN1C(=O)c2ccc(NC(=O)Cn3nc4c(cc3=O)CCCC4)cc2C1=O	KDM5B inhibitor 28.2µM
O=C(CCn1ccn2nc3c(c2c1=O)CCCC3)NCc1ccc(F)cc1	none
Cc1ccc(-n2c(SCC(=O)Nc3c(C)cccc3C)nc(O)c(C)c2=O)cc1	none
COc1ccccc1C(=O)Nc1ccc(C(O)[C@H]2COCC(=O)N2)cc1 (stereo not given in full)	none
CSc1ncc(C(=O)NCc2cccc(C)c2)c(-c2ccccc2)n1	none
Cc1ccc(-n2nc(C(=O)NCc3ccc(F)cc3Cl)c3c4ccccc4n(C)c3c2=O)cc1	none
Cc1c(-c2ccccc2F)[nH]c2ccc(CNC(=O)CCN3CCCO3)cc12	KDM5B inhibitor 25µM
Cc1cc(Br)cc2c(C(=O)NCC3CCCO3)cc(-c3ccccc3)nc12 (stereo not given)	none
COCCN1CCN(S(=O)(=O)c2cccc3cc(C)cnc23)CC1	none
CCc1ccc(NC(=O)C(C#N)=C2CCC(C(C)(C)C)CC2)cc1 (stereo not given)	none
COc1cc(/C=N/NC(=O)CNS(=O)(=O)c2ccc(C)cc2)cc(OC)c1OC	none
CCOc1ccc(NC(=O)C2=NN(C3CCS(=O)(=O)C3)C(=O)CC2)cc1OCC (stereo not given)	none
O=C(C1CCC1)N1CCCC(Cc2nc(C3CCOCC3)no2)C1 (stereo not given)	KDM5B inhibitor 35.5µM
Cc1cc(NCCc2cnccn2)nc(-c2ccccc2O)n1	none
Cc1ccc(-n2nc(-c3ccc(F)cc3)c3cnc4cc5c(cc4c32)OCO5)cc1C	none
Cc1ccc2c(c1)C(Cc1ccccc1F)C(=O)N2 (stereo not given)	none
Cc1cc(-c2cc3c(cn2)CN(Cc2ccc(F)c(F)c2)CCN3)ccn1	none
CCOc1ccc(N2CC(NC(=O)c3ccc(S(=O)(=O)N4CCCC4)cc3)CC2=O)cc1 (stereo not given)	none
Cc1nn(C)cc1CN1CCC2(CCN(Cc3cccnc3)CC2)C(CO)C1 (stereo not given)	none
COc1ccccc1CNC(=O)CSc1nc2ccccc2nc1N1CCCC1	none
CC1(c2noc(-c3ccccc3)n2)CCN(C(=O)C2CCN(S(=O)(=O)c3cnc[nH]3)CC2)CC1	none
Cc1ccc(-c2nc(C3CC(=O)N(c4ccc(Cl)cc4)C3)no2)c(C)c1 (stereo not given)	none
Cc1ccc(C(=O)N(CC(C)C)CC2CN(C(=O)c3ccc(Cl)c(Cl)c3)CCO2)cc1 (stereo not given)	none
Cc1cc(C)cc(C(=O)NC23CC4CC(CC(C4)C2)C3)c1	none
O=C(c1ccccc1)N1CC2(CCCN2C2COC2)Cc2ccccc21 (stereo not given)	none
O=C1c2cnc(-c3cc4ccccc4o3)nc2OCCN1c1ccccc1	KDM5B inhibitor 22µM
CCC(=O)N1CCCC(Cc2nc(C3CCOCC3)no2)C1 (stereo not given)	none
CNc1ccc(-c2noc([C@@H]3CCCN3C3CCC3)n2)cn1	none
CN1CCN(CCCNc2nccc(-c3ccccn3)n2)CC1	KDM5B inhibitor 28µM
Cc1ccc2oc(C(=O)O)c(C)c2c1	none
CCc1ccccc1NC(=O)c1cc2c(Cl)nc3ccccc3c2s1	none
CN(C(=O)[C@@H]1C[C@@H](c2cccc(C(F)(F)F)c2)N(Cc2cnn(C)c2)C1)c1ccccc1	none
CN(C)c1cccc(Oc2nnnn2[C@H]2CO[C@H]3[C@@H]2OC[C@@H]3NC(=O)Nc2ccc(Oc3ccccc3)cc2)c1	none
CCN(CC(=O)Nc1c(F)cccc1F)Cc1ncc(-c2ccc(Cl)cc2)o1	none
O=C(CN1CCC(c2ccccc2)CC1)N[C@H](c1ccccn1)C1CC(O)C1 (stereo not given in full)	none
O=C(c1cnccn1)N1CCOC[C@H](Oc2cccnc2)C1	none
COc1ccc(OC)c(NS(=O)(=O)c2cc3c(cc2Cl)N(C(C)=O)CCO3)c1	none
Cc1cc(F)ccc1NC(=O)c1cnc(-c2ccc(F)cc2)nc1-c1ccncc1	none
Cc1noc(-c2cccn3c(CNC(=O)c4ccccc4C)nnc23)n1	KDM5B inhibitor 28µM
CCN1CCN(C(=O)c2ccc(OC3CCN(CCc4ccccc4)CC3)cc2)[C@@H](C)C1=O	none
COc1ccc(C(=O)N2CC[C@@H]3CN(c4cnccn4)[C@@H]3C2)c(OC)n1	KDM5B inhibitor 32µM
O=C1CCCC2=C1C1c3ccccc3C(=O)N1c1ccc(C(=O)c3ccccc3)cc1N2 (stereo not given)	none
COc1ccc2[nH]c(C(=O)N3CCC4(CC3)c3nc[nH]c3CCN4C)cc2c1	KDM5B inhibitor 28µM
CC(Oc1ccccc1)C(=O)Nc1ccccc1C(=O)OCc1cc(=O)n2nc(C3CC3)sc2n1 (stereo not given)	none
CN(C)c1ccc(-c2noc(-c3nc(-c4ccc5c(c4)OCO5)no3)n2)cc1	none
CN(C)C(=O)c1nc(-c2ccc(F)cc2)c2cnccn12	KDM5B inhibitor 35µM
O=C(c1ccoc1)N1CCC(c2noc(C3CC3)n2)C1 (stereo not given)	none
Cc1n[nH]c(=S)n(/N=C/c2cccs2)c1=O	none
CCCc1noc(-c2cccn3c(CNC(=O)c4ccc(F)cc4Cl)nnc23)n1	KDM5B inhibitor 14µM
O=C(Cn1ccn2nc3c(c2c1=O)CCCC3)NCc1ccccc1	KDM5B inhibitor 25µM
CCOC(=O)C(=O)NNC(=O)OC	none
CCc1noc(-c2ccn3c(CNC(=O)c4c(F)cccc4F)nnc3c2)n1	none
COc1ccc(C(=O)N2CC[C@H](CO)[C@H](NC(=O)C3CC3)C2)c(OC)n1	none
O=C(CN1CCOCC1)NCc1ccc(F)cc1	none
Cc1cc(C)cc(OCC(=O)N2CCC(c3nc4ccccc4s3)CC2)c1	none
CC(C)(C)c1nc(C(=O)NCc2cccnc2)n2ccncc12	KDM5B inhibitor 100µM
CC(C)c1nc(Cn2ncc(N3CCOC(CCN)C3)cc2=O)no1 (stereo not given)	none
Cc1ccc(NC(=O)N2Cc3[nH]cnc3C[C@H]2c2nc(-c3ccc4ccccc4c3)no2)cc1	KDM5B inhibitor 22µM
COc1ccc(C)cc1-c1nccc2c(=O)cc(-c3cnn(C)c3)oc12	none
C=CCOn1c(=O)c(-c2ccc(Br)cc2)[n+]([O-])c2ccccc21	none
O=C(c1cc(-c2cccc(C(F)(F)F)c2)c2nncn2n1)N1CCCC1	KDM5B inhibitor 50.1µM
COCCN1C(=O)c2cccn2CC1CNC(=O)c1ccc(Cc2c(C)noc2C)o1 (stereo not given)	none
Cc1cccc(C(=O)N2C(C(=O)NCC(C)C)COC23CCN(C(=O)C(C)(C)C)CC3)c1 (stereo not given)	none
CCOC(=O)COc1ccc2c(=O)c(-c3ccc(OC)cc3)c(C(F)(F)F)oc2c1	none
CNC(=O)N1CCC(n2c(C)cnc2-c2cccnc2)CC1	none
O=C(/C=C/c1ccccc1Cl)c1cc(Br)ccc1O	none

Bioassay records from PubChem BioAssay.
